Tau fluor counter – Counterscreen qHTS for Inhibitors of Tau Fibril Formation, Fluorescence Polarization | tau K18 P301L Alexa594 fluorescence, heparin fibrillization | 280,000 tested, 0.93% active | Potency, µM (titrated, usually from 57.7 µM), for the others: at the top dose activity change, negative = decrease; also: potency is read from the fitted curve at half-maximal effect; nearly all actives have a fitted effect of over 55% in size
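Human K18 P301L tau (15 uM unlabeled plus 0.24 uM Alexa 594-labeled, final) in 100 mM sodium acetate pH 7 was mixed with compound and 20 uM heparin and incubated 6 hr at 37 C.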
Tau fibril FP – qHTS for Inhibitors of Tau Fibril Formation, Fluorescence Polarization; K18 P301L tau heparin fibrillization, Alexa594 FP, 6 h; 280,000 tested, 0.39% active; Microtubule-associated protein tau (Homo sapiens), P10636; Potency, µM (top dose mostly 57.7 µM), without a hit: at the top dose activity, negative = inhibition, actives largely listed as inhibitors; also: potency is read from the fitted curve at half-maximal effect; nearly all actives have a fitted effect of over 55% in size
Target sequence (P10636 561-689 P618L limits assumed): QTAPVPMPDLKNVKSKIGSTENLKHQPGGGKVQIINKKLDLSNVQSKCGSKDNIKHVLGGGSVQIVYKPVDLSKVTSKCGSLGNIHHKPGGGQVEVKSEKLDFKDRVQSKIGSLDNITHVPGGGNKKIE
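Read-out: fluorescence polarization of Alexa 594-labeled tau (0.24 uM), 555 nm excitation, 632 nm emission. Mixtures held 15 uM unlabeled K18 P301L, compound and 20 uM heparin, pH 7 acetate buffer, incubated 6 hr at 37 C.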
Sfp PPTase inh – qHTS Assay for Inhibitors of Bacillus subtilis Sfp phosphopantetheinyl transferase (PPTase); Biochemical Sfp PPTase activity, qHTS; 310,000 tested, 3.5% active; AID 1490, 2009; 4'-phosphopantetheinyl transferase ffp (Bacillus subtilis), Q9F4F7; Potency, µM, inactives show largest response in the series, negative = inhibition, most hits filed as inhibitors;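 also: the enzyme is Sfp with the accession as filed and its product quenches rhodamine fluorescence; potency is read from the fitted curve at half-maximal effect; 0% = enzyme reaction without inhibitor and -100% = no enzyme wells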
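Sfp 15 nM + cpd, 15 min RT; start w/ rhodamine-CoA 5 uM, BHQ-2-YbbR 12.5 uM (final); 50 mM Hepes pH 7.6, 10 mM MgCl2, 0.01% NP-40, 0.01% BSA; read 525/598 nm at 0 and 30 min.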
Coupling enz – qHTS Assay for Inhibitors of Fructose-1,6-bisphosphate Aldolase from Giardia Lamblia: Coupling assay counterscreen | coupling enzyme system counterscreen, AmpLite Red fluorescence | 290,000 tested, 0.67% active | activity change, negative = inhibition, % at 58.2 µM, hits read low; in the data active = activity change below about -30%
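Counterscreen lacking aldolase: glyceraldehyde-3-phosphate coupling-enzyme reagent preincubated 10 min at RT with compound (at 57.5 uM final), then substrate/coupling system with AmpLite Red added; fluorescence read at 525/598 nm after 20 min RT.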
Tau fibril ThT – qHTS for Inhibitors of Tau Fibril Formation, Thioflavin T Binding; Microtubule-associated protein tau (Homo sapiens), P10636; recombinant tau K18 P301L, heparin-induced fibrillization, ThT fluorescence; Potency, µM (series often up to 57.4 µM), for inactives: at the highest dose activity, negative = inhibition, actives largely listed as inhibitors; 270,000 tested, 2.1% active; also: potency is read from the fitted curve at half-maximal effect; nearly all actives have a fitted effect of over 55% in size
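Fibril formation assay: tau K18 P301L at 15 uM with trace Alexa 594 label, heparin inducer 20 uM, pH 7 sodium acetate buffer, 37 C for 6 hr; endpoint ThT signal.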
G9a inh – qHTS Assay for Inhibitors of Histone Lysine Methyltransferase G9a; Histone-lysine N-methyltransferase EHMT2 (Homo sapiens), Q96KQ7; G9a H3K9 monomethylation, AlphaScreen, 2 h; Potency, µM (top dose mostly 102 µM), inactives show at the top dose activity, negative = inhibition, usual class: inhibitors; 350,000 tested, 8.8% active; AID 504332, 2011; also: potency is read from the fitted curve at half-maximal effect; nearly all actives have a fitted effect of over 75% in size
Target sequence (Q96KQ7 913-1193 limits assumed): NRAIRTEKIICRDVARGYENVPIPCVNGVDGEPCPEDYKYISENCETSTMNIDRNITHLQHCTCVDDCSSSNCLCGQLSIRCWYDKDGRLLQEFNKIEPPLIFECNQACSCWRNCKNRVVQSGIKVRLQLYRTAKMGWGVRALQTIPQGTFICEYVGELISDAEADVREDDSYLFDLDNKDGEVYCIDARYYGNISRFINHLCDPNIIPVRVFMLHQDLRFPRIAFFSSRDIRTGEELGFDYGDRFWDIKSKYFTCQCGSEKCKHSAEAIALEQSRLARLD
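Enzyme 20 nM + cpd, 15 min RT; add b-H3K9 pep 500 nM / SAM 20 uM; 2 h RT; anti-H3K9me1 Ab 0.5 ug/mL + SA donor / anti-rabbit acceptor beads 20 ug/mL each, 10 min; AlphaScreen read.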
Active calls of the source: *; ? = inconclusive; / = not tested or not shown; [ ] = remark or other dose. Hits are enriched below; roughly 11% of the tested compounds scored in any of these assays. Unless noted, calls follow the shape of the dose curve; as a rule, active = well fitted curve in the direction sought with a large enough effect; inconclusive = small, poorly fitted or top-dose-only effect, or another doubt; inactive = no such curve, though single readings can be large; an effect the other way counts as inactive or inconclusive. Unless noted, % is scaled to controls: 0 for no effect and ±100 for the full control effect.

SMILES	Tau fluor counter	Tau fibril FP	Sfp PPTase inh	Coupling enz	Tau fibril ThT	G9a inh
Cn1nc(-c2ccc(OCC(=O)Nc3ccc(Cl)cc3)cc2)c2ccccc2c1=O	-27%	?	/	/	8%	?
CCN(CC)CCNC(=O)c1ccc(NC(=O)c2cccc(S(=O)(=O)N3CCc4ccccc43)c2)cc1	/	/	/	/	/	32µM*
CN[C@H]1CCc2cc(OC)c(OC)c(OC)c2-c2ccc(N[C@@H]3CCCCNC3=O)c(=O)cc21	-4%	2%	2%	-10	?	/
O=c1[nH]c(S)nc2sc3c(c12)CCCC3	-12%	-7%	45µM*	9	?	1µM*
Cc1ccc(C(C)C)c(OCCCCCN2CCOCC2)c1	/	/	-21%	-1	/	22µM*
CCn1c(SCC(=O)Nc2sc3c(c2C(N)=O)CCC(C)C3)nnc1-c1ccco1 (centres undefined)	-18%	-6%	5%	3	?	35µM*
NNC(=O)CN1CCCc2ccccc21	-9%	1%	10%	-4	-17%	3%
Cc1cccc(NC(=O)c2cccc(S(=O)(=O)N3CCCCC3)c2)c1	/	/	1%	3	/	-4%
O=C(CN1CCSCC1)N/N=C/c1ccc(F)c(F)c1	-9%	3%	?	0	-4%	5.6µM*
COCCNCCCCOc1ccc(Br)cc1C	6%	2%	-20%	0	4%	5.6µM*
Cc1nc2c(Cl)cccc2[nH]1	-10%	-2%	18%	0	-14%	56µM*
COc1ccccc1NC(=O)CCN1C(=O)/C(=C/c2cc(OC)c(OC)c(OC)c2)SC1=S	/	/	45µM*	-3	/	-9%[0.501 µM]
O=C(Nc1cccc(Cl)c1)c1ccc(F)c(S(=O)(=O)NCc2cccs2)c1	?	?	13%	-1	-4%	14%[59 µM]
COc1ccc(OC)c(-n2c(SCC(=O)N3CCc4ccccc43)nc3c(c2=O)SCC3)c1	-1%	2%	10%	-3	-1%	-4%[59 µM]
Cc1ccc(C)c(CSc2cn(CCNC(=O)c3ccccc3F)c3ccccc23)c1	?	-1%	/	/	?	16%[59 µM]
CCc1ccccc1N1C(=O)N(Cc2cc(=O)n3ccccc3n2)c2ccccc2S1(=O)=O	-14%	-7%	/	/	5%	3%[59 µM]
Cc1ccc(N2CCN(/N=C/c3ccccc3)CC2)cc1	-11%	10%	19%	0	?	2%
COc1ccc(S(=O)(=O)N2CCC(Oc3ccc(-n4cnnn4)cc3)CC2)cc1OC	-20%	-5%	/	/	-3%	-4%[59 µM]
COc1cccc(OCC(=O)Nc2ccccc2-c2ccccc2)c1	-19%	-6%	-11%	-5	-15%	293%
O=C(NCCCN1CCN(c2ccc(F)cc2)CC1)c1cc2c(Cl)nc3ccccc3c2s1	?	-15%	/	/	4%	-3%[59 µM]
COc1ccc(-n2nc3c(c2NC(=O)C24CC5CC(CC(C5)C2)C4)CS(=O)C3)cc1 (centres undefined)	-7%	-3%	-13%	0	-7%	79µM*
COc1ccc2c(c1)-c1c(ssc1=S)C(C)(C)N2S(=O)(=O)c1ccc(C)cc1	-26%	-8%	2%	1	-11%	3.2µM*
CC(C)(C)OC(=O)NCCc1nnc(SCC(=O)Nc2cccc(Cl)c2)o1	-8%	-4%	13%	0	-7%	/
Cc1ccc(C(=O)Nc2ccc(Cl)c(-c3nc4ncccc4o3)c2)c(C)c1	?	-13%	/	/	?	11%[59 µM]
CCN(CC(=O)Nc1ccc(S(=O)(=O)N2CCCC2)cc1)Cc1ccccc1	/	/	/	/	/	45µM*
Cc1ccc(/C=C/C(=O)Nc2cccc3ncccc23)o1	-16%	-5%	20µM*	-12	?	?
O=C(NNc1c2ccccc2nc2ccccc12)c1cccc(O)c1	14µM*[quencher]	13%	-2%	-1	2.8µM*	?
